Experimental data published in PubChem BioAssay (Tox21).
Where “and” joins values, the source holds several entries; their conditions need not be identical. Identical values can stand only once. Inconclusive results are not listed. Where a call stands in place of a potency, no number is given. A structure can be active in one record and inactive in another. Calls of active or inactive are those of the source. Unless noted, the call rests on the fitted dose curve; in most records, active means well fitted curve in the direction sought with a large enough effect in the repeat runs; inconclusive means weak or mixed curves; inactive means no such curve, though single readings can be large; an effect the other way counts as inactive or inconclusive.

Experiments:
[1] = A CellTox Green Cytotoxicity Assay to monitor cytotoxicity in HEK293 cells - 32 hour (AID 1224881); further: nearly all actives have a fitted effect of over 40% in size; further: potency means the concentration at half of the fitted maximal effect
Procedure, shortened: (§1)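 HEK293 cells premixed with CellTox Green dye were seeded at 600 cells/well and left 5 h at 37 C/5% CO2 before pin transfer of 23 nL compound in DMSO. Fluorescence from dye bound to dead-cell DNA was read during 40 h treatment.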

[2] = A CellTox Green Cytotoxicity Assay to monitor cytotoxicity in HepG2 cells - 0 hour (AID 1224882); further: nearly all actives have a fitted effect of over 35% in size; further: potency means the concentration at half of the fitted maximal effect
Procedure, shortened: (§2)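 HepG2 cells were seeded together with the CellTox Green dye at 600 cells/well, left 5 h at 37 C/5% CO2, then given compounds in DMSO. Fluorescence from dye bound to dead-cell DNA was read repeatedly over 40 h of treatment at 37 C.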

[3] = A CellTox Green Cytotoxicity Assay to monitor cytotoxicity in HepG2 cells - 32 hour (AID 1224883); further: nearly all actives have a fitted effect of over 50% in size; further: potency means the concentration at half of the fitted maximal effect
Procedure, shortened: as §2

[4] = A CellTox Green Cytotoxicity Assay to monitor cytotoxicity in HEK293 cells - 8 hour (AID 1224884); further: nearly all actives have a fitted effect of over 35% in size; further: potency means the concentration at half of the fitted maximal effect
Procedure, shortened: as §1

[5] = qHTS RealTime-Glo MT Cell Viability Assay in HepG2 cells - 16 hour (AID 1224885); further: nearly all actives have a fitted effect of over 50% in size; further: potency means the concentration at half of the fitted maximal effect
Procedure, shortened: (§3)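 Luminescence read-out: viable HepG2 cells reduce a prosubstrate to a NanoLuc substrate, giving a signal proportional to live cell number. Reads taken at 0, 8, 16, 24, 32 and 40 h of compound exposure at 37 C.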

[6] = qHTS RealTime-Glo MT Cell Viability Assay in HEK293 cells - 24 hour (AID 1224886); further: nearly all actives have a fitted effect of over 50% in size; further: potency means the concentration at half of the fitted maximal effect
Procedure, shortened: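 Nonlytic real-time viability readout: viable cells convert prosubstrate to NanoLuc substrate, giving luminescence proportional to live cell number. HEK293, 600 cells/well, compound added after 5 h, continuous culture at 37 C.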

[7] = A CellTox Green Cytotoxicity Assay to monitor cytotoxicity in HEK293 cells - 16 hour (AID 1224888); further: nearly all actives have a fitted effect of over 35% in size
Procedure, shortened: as §1

[8] = qHTS RealTime-Glo MT Cell Viability Assay in HepG2 cells - 0 hour (AID 1224889); further: nearly all actives have a fitted effect of over 50% in size
Procedure, shortened: as §3

[9] = A CellTox Green Cytotoxicity Assay to monitor cytotoxicity in HepG2 cells - 8 hour (AID 1224890); further: nearly all actives have a fitted effect of over 45% in size; further: potency means the concentration at half of the fitted maximal effect
Procedure, shortened: as §2

[10] = qHTS assay to identify small molecule antagonists of the estrogen receptor alpha (ER-alpha) signaling pathway using the BG1 cell line in the presence of 0.1 nM 17-beta-estradiol - cell viability counter screen (AID 1259241); further: nearly all actives have a fitted effect of over 40% in size
Procedure, shortened: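 Live-cell protease activity (CellTiter-Fluor fluorescence, 30 min) was read in the same wells after VM7Luc4E2 cells had been exposed to compounds with 0.1 nM 17beta-estradiol for 22 hr at 37C.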

[11] = qHTS assay to identify small molecule antagonists of the androgen receptor (AR) signaling pathway using the MDA cell line in the presence of 0.5 nM R1881 - cell viability counter screen (AID 1259242); further: nearly all actives have a fitted effect of over 45% in size
Procedure, shortened: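 MDA-kb2 cells (human breast carcinoma, stably carrying MMTV-luciferase reporter) were exposed to compounds with 0.5 nM R1881 (final) for 16 hr at 37C, 0% CO2; viability then read as live-cell protease fluorescence (CellTiter-Fluor, 30 min) in the same wells.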

[12] = target: Estrogen receptor (Homo sapiens) (UniProt P03372); test: qHTS assay to identify small molecule antagonists of the estrogen receptor alpha (ER-alpha) signaling pathway using the BG1 cell line in the presence of 0.1 nM 17-beta-estradiol (AID 1259244); further: nearly all actives have a fitted effect of over 50% in size; further: potency means the concentration at half of the fitted maximal effect
Procedure, shortened: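 VM7Luc4E2 cells (endogenous full-length ER-alpha, stable 4xERE-luciferase) were grown 5 days in phenol red-free medium with charcoal-stripped FBS, then exposed 22 h at 37C to compounds plus 0.1 nM (final) 17beta-estradiol; ONE-Glo luminescence read-out.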

[13] = qHTS assay to identify small molecule phospholipidosis (PLD) inducers (AID 1259344; active means well fitted curve in the direction sought with a large enough effect; an effect the other way counts as inactive or inconclusive)
Procedure, shortened: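 Quantitative HTS in HepG2: compound plus LipidTOX Red dye for 24 h, paraformaldehyde fixation with Hoechst 33342, widefield high-content imaging; amiodarone as positive and DMSO as negative control.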

[14] = qHTS assay to identify small molecule HDAC inhibitors (AID 1259364); further: nearly all actives have a fitted effect of over 45% in size; further: potency means the concentration at half of the fitted maximal effect
Procedure, shortened: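 Wild-type HCT-116 cells were plated overnight, exposed to compounds for 2 h at 37 °C, then given HDAC-Glo class I/II luminogenic reagent for 30 min at room temperature before luminescence was read.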

[15] = qHTS assay to identify small molecule HDAC inhibitors - cell viability counter screen (AID 1259365)
Procedure, shortened: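 HCT-116 (wild type), 1,500 cells/well, overnight 37C/5% CO2; compound in DMSO 2hr; CellTiter-Glo 30min RT; luminescence read.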

[16] = qHTS assay to identify small molecule agonists of the sonic hedgehog signaling (Shh) pathway - cell viability counter screen (AID 1259366); further: nearly all actives have a fitted effect of over 50% in size; further: potency means the concentration at half of the fitted maximal effect
Procedure, shortened: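 CellTiter-Fluor fluorescence read-out, 1 hr at 37C, added after 23hr compound exposure. Cells: 3T3 Gli1-Luc, an NIH/3T3 clone with stably integrated Gli1-Luc reporter, plated 4hr before compound.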

[17] = qHTS assay to identify small molecule antagonists of the sonic hedgehog signaling (Shh) pathway - cell viability counter screen (AID 1259367); further: nearly all actives have a fitted effect of over 55% in size; further: potency means the concentration at half of the fitted maximal effect
Procedure, shortened: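 Seed 3T3 Gli1-Luc cells at 2,000 per well; incubate 4 hr; add compound in DMSO, then conditioned medium; incubate at 37C with 5% CO2; add CellTiter-Fluor after 23 hr; read fluorescence 1 hr later.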

[18] = qHTS assay to identify small molecule agonists of the sonic hedgehog signaling (Shh) pathway (AID 1259368; calls by dose curve; further: series mostly up to about 92 µM; nearly all actives have a fitted effect of over 15% in size)
Procedure, shortened: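 NIH/3T3-derived 3T3Gli1-Luc cells carrying a stably integrated Gli1 response element–firefly luciferase reporter were plated, left 4 hr at 37 C, then given compounds in DMSO for 24 hr. Luminescence was read 30 min after adding luciferase reagent.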

[19] = qHTS RealTime-Glo MT Cell Viability Assay in HEK293 cells - 8 hour (AID 1224887); further: nearly all actives have a fitted effect of over 50% in size; further: potency means the concentration at half of the fitted maximal effect
Procedure, shortened: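 HEK293 cells mixed with RealTime-Glo reagents (NanoLuc plus cell-permeant prosubstrate) at 600 cells/well, preincubated 5 h at 37 C/5% CO2, then given 23 nL compound in DMSO. Nonlytic luminescence from viable cells was read at 0, 8, 16, 24, 32 and 40 h.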

[20] = target: Androgen receptor (Homo sapiens) (UniProt P10275); test: qHTS assay to identify small molecule antagonists of the androgen receptor (AR) signaling pathway using the MDA cell line in the presence of 0.5 nM R1881 (AID 1259243); further: nearly all actives have a fitted effect of over 50% in size; further: potency means the concentration at half of the fitted maximal effect
Procedure, shortened: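 MDA-kb2 human breast carcinoma cells carrying an MMTV-luciferase reporter (AR- and GR-responsive) were plated, rested 5 hr at 37C, dosed with compounds, then stimulated with 0.5 nM R1881 (final) for 16 hr; luminescence was read after ONE-Glo.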

Sequence of Estrogen receptor (Homo sapiens) (P03372 whole entry, looked up): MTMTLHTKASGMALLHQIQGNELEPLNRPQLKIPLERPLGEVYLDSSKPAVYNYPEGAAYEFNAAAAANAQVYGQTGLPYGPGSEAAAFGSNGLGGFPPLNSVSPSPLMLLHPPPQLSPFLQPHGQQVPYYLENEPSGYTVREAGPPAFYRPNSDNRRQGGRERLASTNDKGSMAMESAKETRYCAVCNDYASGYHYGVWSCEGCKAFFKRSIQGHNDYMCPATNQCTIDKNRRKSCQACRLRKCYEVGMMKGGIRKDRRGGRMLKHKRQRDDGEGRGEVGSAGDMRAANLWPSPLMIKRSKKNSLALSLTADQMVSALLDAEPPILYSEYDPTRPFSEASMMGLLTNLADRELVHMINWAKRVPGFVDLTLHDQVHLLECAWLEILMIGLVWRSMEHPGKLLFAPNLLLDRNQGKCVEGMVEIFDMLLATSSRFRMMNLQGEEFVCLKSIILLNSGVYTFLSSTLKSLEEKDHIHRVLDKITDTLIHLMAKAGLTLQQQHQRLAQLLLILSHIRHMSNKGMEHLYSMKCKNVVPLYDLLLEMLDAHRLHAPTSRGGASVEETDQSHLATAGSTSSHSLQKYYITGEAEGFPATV
Sequence of Androgen receptor (Homo sapiens) (P10275 whole entry, looked up): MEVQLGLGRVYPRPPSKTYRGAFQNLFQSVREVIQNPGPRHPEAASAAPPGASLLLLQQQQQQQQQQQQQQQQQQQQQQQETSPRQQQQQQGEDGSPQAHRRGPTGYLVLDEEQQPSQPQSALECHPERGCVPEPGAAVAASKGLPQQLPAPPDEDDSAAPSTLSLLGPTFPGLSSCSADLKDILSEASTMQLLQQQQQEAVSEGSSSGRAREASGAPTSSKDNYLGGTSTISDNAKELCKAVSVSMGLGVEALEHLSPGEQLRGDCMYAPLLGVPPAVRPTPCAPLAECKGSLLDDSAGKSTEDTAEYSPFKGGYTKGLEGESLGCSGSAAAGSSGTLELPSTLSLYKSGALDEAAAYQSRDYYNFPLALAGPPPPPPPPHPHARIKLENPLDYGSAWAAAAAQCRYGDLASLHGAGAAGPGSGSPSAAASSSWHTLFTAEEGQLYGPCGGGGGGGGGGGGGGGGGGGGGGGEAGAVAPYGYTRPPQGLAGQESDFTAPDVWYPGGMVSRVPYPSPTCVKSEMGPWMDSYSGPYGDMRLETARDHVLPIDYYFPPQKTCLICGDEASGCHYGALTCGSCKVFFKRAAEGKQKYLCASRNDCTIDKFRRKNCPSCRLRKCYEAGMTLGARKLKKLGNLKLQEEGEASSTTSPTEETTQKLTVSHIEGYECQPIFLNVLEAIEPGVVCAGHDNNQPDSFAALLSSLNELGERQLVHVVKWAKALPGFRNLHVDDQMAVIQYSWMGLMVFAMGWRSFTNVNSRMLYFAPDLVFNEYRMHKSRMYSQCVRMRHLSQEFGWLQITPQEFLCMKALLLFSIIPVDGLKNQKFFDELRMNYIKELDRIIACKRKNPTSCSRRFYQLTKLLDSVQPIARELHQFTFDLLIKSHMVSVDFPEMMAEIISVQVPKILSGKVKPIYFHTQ

Row | SMILES | Potency [1] | Potency [2] | Potency [3] | Potency [4] | Potency [5] | Potency [6] | Potency [7] | Potency [8] | Potency [9] | Potency [10] | Potency [11] | Potency [12] | Potency [13] | Potency [14] | outcome [15] | Potency [16] | Potency [17] | Potency [18] | Potency [19] | Potency [20]
1 | CC(=O)Oc1c(C)c(C)c2c(c1C)CC[C@@](C)(CCC[C@H](C)CCC[C@H](C)CCCC(C)C)O2 | inactive | inactive | inactive | inactive | inactive | inactive | inactive | inactive | inactive | inactive | inactive | inactive | inactive | inactive | inactive | inactive | inactive | inactive | – | –
2 | O=C(O)CCCC(=O)O | inactive | inactive | inactive | inactive | inactive | inactive | inactive | inactive | inactive | – | inactive | inactive | – | inactive | inactive | inactive | inactive | inactive | inactive | –
3 | O=C(CCCN1CCC(O)(c2ccc(Cl)cc2)CC1)c1ccc(F)cc1 | 49 µM (active) and inactive | inactive | 21.9 µM (active) | inactive | 49 µM (active) and inactive | 13.8 µM (active) and 8.49 µM (active) | – | inactive | 49 µM (active) and inactive | – | inactive | – | – | inactive | inactive | 68.6 µM (active) and inactive | inactive | inactive | 13.8 µM (active) and 9.52 µM (active) | –
4 | C=C[C@H]1CN2CC[C@H]1C[C@H]2[C@H](O)c1ccnc2ccc(OC)cc12 | inactive | inactive | 54.9 µM (active) and inactive | inactive | inactive | inactive | inactive | inactive | inactive | – | inactive | – | inactive | inactive | inactive | inactive | inactive | – | inactive | –
5 | COc1cc([C@H]2Oc3cc([C@H]4Oc5cc(O)cc(O)c5C(=O)[C@@H]4O)ccc3O[C@@H]2CO)ccc1O | inactive and 15.1 µM (active) | inactive and 21.3 µM (active) | inactive and 21.3 µM (active) | inactive and 16.9 µM (active) | inactive | inactive | – | inactive | inactive and 23.9 µM (active) | inactive | inactive | inactive | inactive | inactive | inactive | 24.3 µM (active) and inactive | 27.2 µM (active) and inactive | inactive | inactive | –
6 | NCCN | inactive | inactive | inactive | inactive | inactive | inactive | inactive | inactive | inactive | – | inactive | inactive | inactive | inactive | inactive | inactive | inactive | inactive | inactive | –
7 | CC(=O)Oc1ccc(C(c2ccc(OC(C)=O)cc2)c2ccccn2)cc1 | inactive | inactive | inactive | inactive | inactive | inactive | inactive | inactive | inactive | – | inactive | 54.2 nM (active) and 944 nM (active) | inactive | inactive | inactive | inactive | inactive | inactive | inactive | 171 nM (active) and 1.19 µM (active)
8 | Cc1ccc(S(=O)(=O)O)cc1C | inactive | inactive | inactive | inactive | inactive | inactive | inactive | inactive | inactive | inactive | inactive | inactive | inactive | inactive | inactive | inactive | inactive | inactive | – | –
9 | CC(C)[N+](C)(CCOC(=O)C1c2ccccc2Oc2ccccc21)C(C)C | inactive | inactive | inactive | inactive | inactive | inactive | inactive | inactive | inactive | – | inactive | inactive | inactive | inactive | inactive | inactive | inactive | inactive | inactive | –
10 | Oc1c(Cl)ccc(Cl)c1Cl | inactive | inactive | inactive | inactive | inactive | inactive | inactive | inactive | inactive | inactive | inactive | inactive | – | inactive | inactive | inactive | inactive | inactive | – | –
11 | CC1(C)C(C=C(Cl)Cl)C1C(=O)OCc1cccc(Oc2ccccc2)c1 (configuration not stated) | inactive | inactive | inactive | inactive | inactive | inactive | inactive | inactive | inactive | inactive | inactive | inactive | inactive | inactive | inactive | inactive | inactive | inactive | – | inactive
12 | CCCCCCCC/C=C\CCCCCCCC(=O)O | inactive | inactive | inactive | inactive | inactive | inactive | inactive | inactive | inactive | inactive | inactive | inactive | inactive | inactive | inactive | inactive | inactive | inactive | – | –
13 | COc1ccc2nc(N)sc2c1 | inactive | inactive | inactive | inactive | inactive | inactive and 3.09 µM (active) | inactive | inactive | inactive | – | inactive | inactive | – | 27.3 µM (active) and 24.3 µM (active) | inactive | inactive | inactive | inactive | inactive | inactive
14 | c1ccc2c(c1)[nH]c1ccccc12 | inactive | inactive | inactive | inactive | inactive | inactive | inactive | inactive | inactive | – | inactive | inactive | – | inactive | inactive | inactive | inactive | inactive | inactive | 8.49 µM (active) and 8.63 µM (active)
